In PubChem BioAssay:
Unmarked numbers belong to inactive results. No rule for the calls is given here.

molecular target: Pantothenate synthetase (Mycobacterium tuberculosis (strain ATCC 25618 / H37Rv)) (UniProt P9WIL5); assay: Coupled enzyme confirmation of inhibitors against recombinant Mtb PanC (AID 375); settings: coupled enzyme assay; at 10 µM, active compounds read high;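 also: 0% = full reaction with vehicle and 100% = no enzyme background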
Sequence (P9WIL5 whole entry, looked up): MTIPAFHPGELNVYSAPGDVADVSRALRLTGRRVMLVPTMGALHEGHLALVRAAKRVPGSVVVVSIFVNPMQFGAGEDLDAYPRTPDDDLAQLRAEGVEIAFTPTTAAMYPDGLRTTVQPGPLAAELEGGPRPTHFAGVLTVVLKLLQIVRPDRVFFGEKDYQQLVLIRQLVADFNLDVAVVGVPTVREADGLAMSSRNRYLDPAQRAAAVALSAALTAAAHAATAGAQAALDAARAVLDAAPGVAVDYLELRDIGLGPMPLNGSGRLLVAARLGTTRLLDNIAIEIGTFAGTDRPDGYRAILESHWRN

Compound	inhibition [%]
Cc1ccc(NC(=O)Nc2ccc3c(c2)N(C)C(=O)CS3)nc1	5
CC1(C)CC2CC(C)(CN2S(=O)(=O)c2ccc(N)cc2)C1 (stereo not given)	0
O=C(CCN1C(=O)C2C3C=CC(C3)C2C1=O)Nc1c(F)cc(F)cc1Br (stereo not given)	0
Cc1ccc(S(=O)(=O)Cc2ccc(C(=O)NCCCN3CCN(C)CC3)o2)cc1	1
Cc1ccc(CC2SC(=O)NC2=O)cc1Cl (stereo not given)	0
CC(C)Cc1nnc(NS(=O)(=O)c2ccc(Cl)cc2)s1	0
C/C(N)=C(/C#N)C(=O)COC(=O)c1cc(S(=O)(=O)N2CCCCC2)ccc1C	0
COc1cccc(CNC(=O)Cn2c(=O)oc3ccccc32)c1OC	0
O=c1[nH]c(SCc2ccc(F)cc2)nc2c1cnn2-c1ccc(F)cc1	0
COc1ccc(S(=O)(=O)N2CCN(CC(=O)Nc3ccc(C)c(F)c3)CC2)cc1	0
CC(=O)Nc1ccc(NC2=CC(=O)CC(C)(C)C2)cc1	4
O=C(OCCCCN1C(=O)c2ccccc2C1=O)c1n[nH]c2ccccc12	2
Cc1cc(=O)n2nc(N3CCC(C(=O)N4CCN(Cc5ccccc5)CC4)CC3)sc2n1	2
COc1cc(-n2nc(C)c3c2OC(N)=C(C#N)C3c2ccccc2)c(Cl)c(Br)c1O (stereo not given)	9
CC1=C(C(=O)Nc2ccccc2C)C(c2ccc(C)o2)N2C(=O)CSC2=N1 (stereo not given)	0
Cc1nnc(SCC(=O)N2CCC(C(N)=O)CC2)s1	0
O=C(CCc1ccc(S(=O)(=O)N2CCOCC2)cc1)NCCc1ccccn1	0
CCOC(=O)c1ccc(NS(=O)(=O)c2ccc3c(c2)oc(=O)n3C)cc1	0
c1ccc(-c2cc3c(nn2)CCc2nonc2-3)cc1	0
CC1=C(C(N)=O)C(c2ccc(Cl)cc2Cl)n2ncnc2N1 (stereo not given)	0

Compound	inhibition [%]
Cc1nnc(SCC(=O)Nc2ccc3c(c2)OCCO3)n1CC1CCCO1 (stereo not given)	0
Cc1cc(C)n(CC(=O)NC2CCCCC2)n1	0
COc1ccccc1C(=O)NCCNC(=O)c1ccco1	0
CCSc1nnc(NC(=O)CCNS(=O)(=O)c2cc(Br)cnc2N)s1	3
COCCN1C(=O)c2oc3c(C)cc(C)cc3c(=O)c2C1c1cccc(O)c1 (stereo not given)	5
CC(=O)[C@H]1CC[C@H]2[C@@H]3CCC4=CC(=O)CC[C@]4(C)[C@H]3[C@H](O)C[C@]12C	0
Nc1nnc(SCc2cc3c(cc2Cl)OCO3)s1	7
CCOc1cc(C2c3c(n[nH]c3C)C(=O)N2c2ccc(Br)cc2)ccc1O (stereo not given)	0
CCOc1ccc(NC(=O)CSc2nccn2C)cc1	6
CC(=Nc1ccc(C)c(C)c1)C1=C(O)CCC1=O	3
CSC1=NCCN1C(=O)c1ccc(S(=O)(=O)N2CCCC2)cc1	0
FC(F)(F)c1cccc(N2CCN(c3nnnn3-c3ccccc3)CC2)c1	0
COCCNC(=O)c1cc(-c2cccs2)on1	0
CC(C)(C)c1ccccc1NC(=O)c1cccnc1	10
CC(=O)c1ccccc1NS(=O)(=O)c1c(C)nn(-c2ccccc2)c1C	0
CN1CCC(NC(=O)c2cccs2)CC1	2
Cn1c(CSc2nc3ccccc3s2)nnc1SCC(=O)NCCN1CCOCC1	0
COc1cc(-c2nc(-c3ccncc3)no2)cc(OC)c1OC	2
COc1ccc(NS(=O)(=O)c2ccc(NC(C)=O)cc2)cc1OC	0
O=C(CCSc1nc(-c2ccco2)cc(C(F)(F)F)n1)NCCc1ccccc1	1
